The nature of experiment [1]: cAMP Responsive Elements (CRE) small molecule antagonists, cell-based qHTS assay: qHTS cell viability counter screen (AID 2060913). Also: nearly all actives have a fitted effect of over 40% in size. An outline of the steps: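 HEK293T CRE-bla, 2,000 cells/well, 18 h preincubation; cpd in DMSO + NKH477 0.25 uM final, 3 h 37 C/5% CO2; LiveBLAzer 2 h RT, then CellTiter-Glo 30 min RT, luminescence.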
(In qHTS, concentration-response curves come from the screen itself.)

Experiment [2] in a line: cAMP Responsive Elements (CRE) small molecule agonists, cell-based qHTS assay: qHTS cell viability counter screen (AID 2060914). Also: potency is read from the fitted curve at half-maximal effect.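 Also: viability read after 3 h of compound exposure; nearly all actives have a fitted effect of over 50% in size.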 An outline of the steps:
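CRE-bla HEK293T cells in 10% dialyzed FBS medium were exposed to compounds for 3 h at 37C after 18 h plating. CellTiter-Glo was then added in the same wells, and luminescence was read after 30 min at room temperature.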

The structures appear in SMILES notation. Records with an inconclusive call do not appear. Values without a mark were called inactive. Active and inactive are the calls of the source. Calls follow the shape of the dose curve; as a rule, active = well fitted cell-killing curve with a large enough effect in the repeat runs; inconclusive = weak or mixed curves, or effect the other way; inactive = flat fitted curve, though single readings scatter.
% is scaled to controls: 0 for no effect and ±100 for the full control effect.

As for `O=C(N[C@@H](Cc1ccccc1)[C@@H](O)C(=O)N1C[C@@H](O)[C@@H](O)C1)c1cc2cc(Cl)ccc2[nH]1`, the Potency entry in experiment [1] and in experiment [2] was “inactive” in each case.
On to `CCOC(=O)C(C)(C)Oc1ccc(Cl)cc1`, for which the Potency entry in experiment [1] and in experiment [2] was “inactive” in each case.
In the case of `CCOc1nc(F)cc2nc(S(=O)(=O)Nc3c(Cl)cccc3C(=O)OC)nn12`, the Potency entry in experiment [1] and in experiment [2] was “inactive” in each case.
Take `CC1CCCCC1`: the Potency result in experiment [1] and in experiment [2] was “inactive” throughout.
Regarding `CCCNC(C)C(=O)Nc1ccccc1C` (stereo not given), the Potency entry in experiment [1] and in experiment [2] was “inactive” throughout.
On to `CC(=O)O[C@]1(C(C)=O)CC[C@H]2[C@@H]3C[C@H](C)C4=CC(=O)CC[C@]4(C)[C@H]3CC[C@@]21C`, for which the Potency entry in experiment [1] and in experiment [2] was “inactive” each time.
For the compound `CC(C)c1ccc2oc3nc(N)c(C(=O)O)cc3c(=O)c2c1`, the Potency entry in experiment [1] and in experiment [2] was “inactive” throughout.
For `O=C(Oc1ccccc1)c1ccccc1`, the Potency entry in experiment [1] and in experiment [2] was “inactive” in each case.
Consider `CSSc1ccoc1C`, for which the Potency entry in experiment [1] and in experiment [2] was “inactive” throughout.
As to `CCC(=O)c1c(O)cc(O)cc1O`, the Potency result in experiment [1] and in experiment [2] was “inactive” each time.
Regarding `CC(C)CCCC(C)CC=O` (stereo not given), the Potency entry in experiment [1] and in experiment [2] was “inactive” throughout.
Consider `CCN(CC)CCOc1ccc2c(c1)C(=O)c1cc(OCCN(CC)CC)ccc1-2`, for which the Potency result in experiment [1] and in experiment [2] was “inactive” throughout.
Take `C[C@](N)(Cc1ccc(O)cc1)C(=O)O`: the viability change, negative = cytotoxic in experiment [1] was -1.28% [at 8.39 µM]. The activity change, negative = cytotoxicity in experiment [2] was -8.98% [at 8.39 µM].
Regarding `CC1=CC(=O)c2ccccc2C1=O`, the Potency entry in experiment [1] and in experiment [2] was “inactive” in each case.
On to `CC(C)(C)c1ccc(C(=O)O)cc1`, for which the Potency entry in experiment [1] and in experiment [2] was “inactive” throughout.
For the compound `Nc1nc(-c2ccc([N+](=O)[O-])cc2)cs1`, the Potency result in experiment [1] and in experiment [2] was “inactive” each time.
Regarding `COC(=O)C1CCC(C(=O)OC)CC1` (stereo not given), the Potency result in experiment [1] and in experiment [2] was “inactive” throughout.
As to `CO/N=C(\C(=O)O)c1csc(NC(=O)CCl)n1`, the Potency entry in experiment [1] and in experiment [2] was “inactive” in each case.
Regarding `C#C[C@]1(O)CC[C@H]2[C@@H]3CCc4cc(OC)ccc4[C@H]3CC[C@@]21C`, the Potency entry in experiment [1] and in experiment [2] was “inactive” in each case.
Consider `Cc1cccnc1`, for which the Potency result in experiment [1] and in experiment [2] was “inactive” throughout.
With `OC(CCN1CCCCC1)(c1ccccc1)C1CCCCC1` (stereo not given), the Potency result in experiment [1] and in experiment [2] was “inactive” throughout.
Consider `O=Nc1ccc(NO)cc1`, for which the Potency result in experiment [1] and in experiment [2] was “inactive” in each case.
Turning to `C[C@@H](C1=C(CCN(C)C)Cc2ccccc21)c1ccccn1`, the Potency result in experiment [1] and in experiment [2] was “inactive” throughout.
Regarding `NCCCNCCSP(=O)(O)O`, the viability change, negative = cytotoxic in experiment [1] is -1.42% [at 8.39 µM]. Besides, in experiment [2], the activity change, negative = cytotoxicity is 3.53% [at 8.39 µM].
For `O=C1C=CC(=O)O1`, the Potency entry in experiment [1] and in experiment [2] was “inactive” throughout.
With `CC(=O)c1cccnc1`, the Potency entry in experiment [1] and in experiment [2] was “inactive” each time.
Regarding `CC(COC(C)(C)C)OCCCO` (stereo not given), the Potency result in experiment [1] and in experiment [2] was “inactive” throughout.
Take `O=C(O)c1ccc(OCCCOc2ccc(C(=O)O)cc2)cc1`: the Potency result in experiment [1] and in experiment [2] was “inactive” each time.
As for `OC(Cn1cncn1)(Cn1cncn1)c1ccc(F)cc1F`, the Potency entry in experiment [1] and in experiment [2] was “inactive” throughout.
For the compound `CCCCCCCCC(=O)OCC`, the Potency result in experiment [1] and in experiment [2] was “inactive” in each case.
Consider `CCC(=O)OCCOc1ccccc1`, for which the Potency entry in experiment [1] and in experiment [2] was “inactive” each time.
Consider `C[N+]1(C)CCC(=C(c2ccccc2)c2ccccc2)CC1`, for which the Potency result in experiment [1] and in experiment [2] was “inactive” in each case.
Consider `CCCCCCCCc1ccc(Nc2ccc(CCCCCCCC)cc2)cc1`, for which the Potency result in experiment [1] and in experiment [2] was “inactive” each time.
On to `CC(=O)Nc1ccc(C)cc1`, for which the Potency entry in experiment [1] and in experiment [2] was “inactive” throughout.
Consider `CC(C)c1ccccc1O`, for which the Potency entry in experiment [1] and in experiment [2] was “inactive” throughout.
On to `CCCCCO`, for which the Potency entry in experiment [1] and in experiment [2] was “inactive” in each case.
Regarding `CC(=O)OC1CCC(C(C)(C)C)CC1` (stereo not given), the Potency entry in experiment [1] and in experiment [2] was “inactive” in each case.
Take `O=C(Cl)c1ccc(F)c(Cl)c1`: the Potency entry in experiment [1] and in experiment [2] was “inactive” in each case.
`O=Cc1ccc(Cl)cc1`: the Potency entry in experiment [1] and in experiment [2] was “inactive” in each case.
On to `CCCC(C(=O)OCCN(CC)CC)(c1ccccc1)c1ccccc1`, for which the Potency entry in experiment [1] and in experiment [2] was “inactive” in each case.
In the case of `NC(N)=NS(=O)(=O)c1ccc(N)cc1`, the Potency entry in experiment [1] and in experiment [2] was “inactive” each time.
With `COS(=O)(=O)C(F)(F)F`, the Potency result in experiment [1] and in experiment [2] was “inactive” throughout.
Turning to `Cc1cc(O)c(C(C)C)cc1Cl`, the Potency entry in experiment [1] and in experiment [2] was “inactive” each time.
Take `CC(C)(CCC(=O)O)C(=O)O`: the Potency entry in experiment [1] and in experiment [2] was “inactive” each time.
Turning to `O=C1CC2(CCCC2)CC(=O)N1`, the Potency result in experiment [1] and in experiment [2] was “inactive” throughout.
As to `CC1=CCC(C(C)C)C=C1` (stereo not given), the Potency result in experiment [1] and in experiment [2] was “inactive” in each case.
Turning to `O=C(O)C[C@H](NC(=O)OCc1ccccc1)C(=O)O`, the Potency entry in experiment [1] and in experiment [2] was “inactive” each time.
For `CC(C)=CCC1C(=O)N(c2ccccc2)N(c2ccccc2)C1=O`, the Potency entry in experiment [1] and in experiment [2] was “inactive” each time.
As for `O=C(O)c1ccccc1OP(=O)(O)O`, the Potency result in experiment [1] and in experiment [2] was “inactive” in each case.
Take `CC[C@H](C)C(=O)O[C@H]1C[C@H](O)C=C2C=C[C@H](C)[C@H](CC[C@@H](O)C[C@@H](O)CC(=O)O)[C@H]21`: the Potency entry in experiment [1] is “inactive”. Also, the Potency in experiment [2] is 5.45 µM (active).

The values above are taken from PubChem BioAssay (Tox21).
